Source: PubChem BioAssay
PNC assembly inh – perinucleolar compartment assembly inhibition | PC3M PTB-GFP, PNC prevalence imaging, 16 h; stronger effect = lower value | activity change (PNC), negative = inhibition, % at 10 µM | 3.1% of 140,000 active;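 active means readout at or below -70, meaning at least 70% loss of cells showing the perinucleolar compartment, a nuclear body marking cancer cells; inconclusive means readout between -30 and a set limit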
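PC3M cells stably expressing PTB-GFP, 750–1000 cells/well, treated 16 h at 37 °C with compound (23 nl of library stock), in duplicate. After paraformaldehyde fixation and Hoechst stain, imaged at 20x; PNC prevalence scored by image analysis.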
ALDH1A1 block – ALDH1A1 (human) enzyme inhibition. P00352. Purified ALDH1A1, NADH fluorescence, propionaldehyde substrate. Potency, µM (series often up to 75.3 µM), usual class: inhibitors. 7.3% of 220,000 active
Target sequence (P00352 whole entry, looked up): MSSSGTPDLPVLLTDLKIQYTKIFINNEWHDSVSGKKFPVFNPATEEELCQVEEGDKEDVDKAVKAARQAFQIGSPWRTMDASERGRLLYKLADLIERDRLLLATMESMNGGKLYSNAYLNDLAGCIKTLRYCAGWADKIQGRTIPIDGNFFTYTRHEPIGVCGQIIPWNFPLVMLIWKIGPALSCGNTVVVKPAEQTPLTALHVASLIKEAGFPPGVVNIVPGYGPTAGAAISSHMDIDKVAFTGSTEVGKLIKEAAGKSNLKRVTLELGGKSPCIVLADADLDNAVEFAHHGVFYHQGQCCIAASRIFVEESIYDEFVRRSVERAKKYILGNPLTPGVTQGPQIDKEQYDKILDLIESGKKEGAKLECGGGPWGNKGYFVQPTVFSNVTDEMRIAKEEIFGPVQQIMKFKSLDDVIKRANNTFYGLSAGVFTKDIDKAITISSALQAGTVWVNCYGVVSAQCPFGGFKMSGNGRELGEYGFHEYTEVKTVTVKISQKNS
HPGD block – inhibitors of human 15-hydroxyprostaglandin dehydrogenase (HPGD); Potency, µM, most hits filed as inhibitors; purified HPGD, NADH fluorescence kinetic, PGE2 substrate; 4.3% of 150,000 active; P15428
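20 nM HPGD preincubated 15 min at room temperature with compound in 50 mM Tris-HCl pH 8, 0.01% Tween 20. Started with 1 mM NAD+ and 30 uM prostaglandin E2; NADH fluorescence (360/450 nm) read 5 times over 30-s intervals, last minus first.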
Numbers stand for hits; – = inactive; ? = inconclusive; · = no result given; ! = a repeat was not active; [ ] = another dose, or the depositor's remark. An excerpt weighted towards active compounds, which were near 11% of everything screened. Unless noted, the call rests on the fitted dose curve; in most records, active means well fitted inhibition curve with a large enough effect (not every such curve was filed as active); inconclusive means small, poorly fitted or top-dose-only effect, or another doubt; inactive means no such curve, though single readings can be large or run the other way.

SMILES | PNC assembly inh | ALDH1A1 block | HPGD block
CC(=O)OC[C@@H]1O[C@@H](O/N=C2/C[C@@H](O)[C@@H](O)[C@@H]3[C@H]4C(=O)N(c5ccc(F)cc5F)C(=O)[C@@H]4CC[C@@H]23)[C@H](OC(C)=O)[C@H](OC(C)=O)[C@@H]1OC(C)=O | · | –[13.5 µM] | ·
COc1cccc([C@@H]2Oc3ccc(Br)cc3C[C@H]2OC(=O)NS(=O)(=O)c2ccc(F)cc2)c1 | · | – | –
CCNC(=O)NC(=O)C(C)OC(=O)C1CCN(S(=O)(=O)c2ccccc2C(=O)OC)CC1 (stereo unspecified) | · | – | ·
CSc1ncccc1C(=O)NCc1ccc(C)cc1 | – | – | 14.1µM
CC1(C)CC(=O)c2cnc(NCC3CCCO3)nc2C1 (stereo unspecified) | ? | ? | 22.4µM
COc1ccccc1C1C(C#N)=C(N)N(c2cccnc2)C2=C1C(=O)CC(C)(C)C2 (stereo unspecified) | – | – | –
O=C1NC(=O)C(=C2CCCCCC2)S1 | -104.7 | – | ?
NC(N)=Nc1ccc(-c2ccc(N=C(N)N)cc2)cc1 | · | –[13.5 µM] | –
CN1CCc2cccc3c2[C@@H]1Cc1ccc(O)c(O)c1-3 | – | 25.1µM | 8.91µM!
CCc1c(C)sc(NC(=O)C2CCCCC2C(=O)O)c1C(N)=O (stereo unspecified) | – | 1.58µM | 3.98µM
Cc1cc(O)c(C(C)C)cc1Cl | · | – | –
COCCNC(=O)c1onc(CCl)c1C(=O)OC | – | 28µM | –
CCNC(=S)NCc1ccco1 | – | – | –
CN(C)c1ccc(C(=S)N2CCN(c3ccccc3)CC2)cc1 | – | 12.6µM | –
COc1cc([N+](=O)[O-])ccc1NC(=O)COC(=O)C=C(C)C | · | – | ·
CC(C)Cn1c(-c2ccccc2F)n[nH]c1=S | – | – | –
O=C(O)[C@@H](O)[C@@H](O)[C@@H](O)[C@@H](O)c1nc2ccccc2s1 | · | –[13.5 µM] | 3.55µM
O=C(O)CCC(=O)N1CCCC1C(=O)O (stereo unspecified) | · | – | –
CCOc1cccc(/C(O)=C2/C(=O)C(=O)N(Cc3cccnc3)C2c2ccco2)c1 (stereo unspecified) | – | – | –
Cc1cccc(OCCCN2C(=O)C(=O)c3cc(C)ccc32)c1 | · | 0.1µM | ·
CC(=O)Oc1cccc(C)c1 | · | – | –
CCCCOC(=O)n1c(=S)oc2cc(Cl)ccc21 | – | ? | –
O=[N+]([O-])c1ccc(Cl)c(CN2CCC(O)CC2)c1 | -124 | ? | –
O=[N+]([O-])c1cccc(Cl)c1 | · | 25µM | –
COc1ccccc1NS(=O)(=O)c1cc(NC(=O)c2sccc2C)ccc1N1CCCC1 | · | 10µM | ·
SMILES | PNC assembly inh | ALDH1A1 block | HPGD block
O=C(CCc1ccccc1O)N/N=C/c1ccc(Sc2cccc3cccnc23)o1 | ? | – | –
COc1cc(NC(=O)NCc2ccncc2)cc(OC)c1OC | – | – | –
Cc1[nH]nc2c1C1(C(=O)N(Cc3ccc(Cl)cc3)c3ccccc31)C(C#N)=C(N)O2 (stereo unspecified) | – | ? | –
Cc1ccc(C)c(NC(=O)COC(=O)CNC(=O)c2ccccc2Cl)c1 | · | – | ·
O=C(CC(Nc1cccc(Cl)c1Cl)C(=O)OCC(=O)c1cccs1)c1ccccc1 (stereo unspecified) | – | ? | –
COC(=O)c1cc(OC)c(OC)cc1NC(=O)CSc1ccccc1 | – | – | –
COC(=O)CNC(=O)CSc1nnc(C)c(=O)[nH]1 | – | – | –
O=C(O)CC1(CC(=O)Nc2ccc(Oc3cccc(C(F)(F)F)c3)nc2)CCCC1 | · | 7.9µM | ·
C=CCN1C(=O)C(CC(=O)Nc2ccc(C)cc2)SC1=Nc1c(C)n(C)n(-c2ccccc2)c1=O (stereo unspecified) | – | – | –
S=C(Nc1ccc2nccnc2c1)N1CCCC1 | · | – | ·
CC1(C)NC(=O)N(CC(=O)Nc2nc(-c3ccc(F)cc3)cs2)C1=O | ? | – | –
O=C(C1CCCN(Cc2cccnc2)C1)N1CCCCC1 (stereo unspecified) | -82 | 5µM | ·
CC1CCN(c2ccc(C(=O)NCc3cccs3)cn2)CC1 | – | ? | ?
COc1cc(C2NC(=S)NC3=C2CCc2ccccc23)cc(OC)c1OC (stereo unspecified) | ? | ? | –
OC(COCc1cccs1)CN1CCN(c2ccccc2Cl)CC1 (stereo unspecified) | – | – | –
Cc1ccccc1-n1nnnc1SCC(N)=O | – | ? | –
CCO[C@@H]1OC(C(=O)Nc2ccccc2)=C[C@H](C2CC2)[C@H]1CCCO | · | – | ·
CC(C)(C)c1ccc(CN2N=Nc3ccccc3S2(=O)=O)cc1 | – | 22.4µM | ?
CCOc1ccc2nc(NC(=O)CSc3ccc(Cl)cc3)sc2c1 | – | – | –
CCOC(=O)N1CCN(c2c(NCc3ccccc3OC)c(=O)c2=O)CC1 | – | ? | 15.8µM
COc1ccc(C2=NOC(C(=O)NCCCn3ccnc3)C2)cc1 (stereo unspecified) | – | – | –
CCCN(CCC)C(=O)c1ccc2c(=O)n(Cc3ccco3)c(=S)[nH]c2c1 | · | 25µM | ·
O=C(O)C1=C(OCc2ccc(F)c(F)c2)C(=O)NCC1 | · | – | ·
NC(=O)CS(=O)(=O)c1nc2ccccc2n1CC(=O)N1CCCCC1 | – | – | –
Oc1c(Cl)cc(C(c2cc(Cl)c(O)c(Cl)c2)C(c2cc(Cl)c(O)c(Cl)c2)c2cc(Cl)c(O)c(Cl)c2)cc1Cl | · | –[13.5 µM] | –
SMILES | PNC assembly inh | ALDH1A1 block | HPGD block
CC(C)CCC1CC(CSC(=N)N)OC1=O (stereo unspecified) | – | – | –
O=C(c1ccc(-n2cnnn2)cc1)N1CCCCC1 | – | ? | 16µM
Cc1ccc([N+](=O)[O-])c(OCCN2CCCCCC2)c1 | – | 15µM | –
O=C(NCc1cccnc1)C(=O)Nc1ccc([N+](=O)[O-])cc1 | · | – | ·
COCCN1CN(S(=O)(=O)c2ccccc2)c2nc3ccccc3nc21 | -116.6 | – | ?
COc1ccc(NC(=O)Cc2ccc(C)cc2)c([N+](=O)[O-])c1 | – | – | –
Cc1cccc(CNc2ncncc2-c2ccccc2CN(C)C)c1 | · | – | ·
COc1cc(/C=C(\C#N)C(=O)c2c(C)[nH]c3ccccc23)cc(OC)c1OC | – | 8.9µM | ·
CCOc1ccc2[nH]c(=O)c(CN(Cc3ccco3)Cc3nnnn3Cc3ccccc3)cc2c1 | – | ? | ?
CCOC(=O)N1CCc2[nH]c3ccc(C)cc3c2C1 | · | – | ·
COC(=O)c1ccc(C(/C=C/[C@@H](C)C(=O)N(C)Cc2ccccc2)NC(=O)OCc2ccccc2)cc1 (stereo partly specified) | · | ? | –
C=C(C)C(=O)OCC(=O)NCc1ccccc1 | · | – | ·
O=C(Nc1ccc(-n2cnnn2)cc1)C1CCC1 | – | – | –
CC12C(=O)N(c3ccc(C(=O)N4CCOCC4)cc3)C(=O)C1C1c3ccccc3C2c2ccccc21 (stereo unspecified) | – | – | –
Cc1onc(-c2ccccc2Cl)c1C(=O)N1CCOC12CCCCC2 | · | – | ·
COc1ccccc1/C=C/C=N/N1CCN(c2ccccn2)CC1 | – | ? | –
COc1cccc(S(=O)(=O)NCc2ccc(C(=O)NCc3ccco3)cc2)c1 | ? | 14µM | –
C=CCOCC/C=C1/c2ccccc2C(OC)C1C (stereo unspecified) | · | –[13.5 µM] | ·
CCOc1ccc(-n2c(=S)sc3c(=O)[nH]c(SCC(=O)NCc4ccco4)nc32)cc1 | – | ? | ·
COc1cccc(N=CC2=C(O)CCCC2=O)c1 | · | – | ·
COc1cccc(/C=C/C(=O)OCC(=O)N2c3ccccc3NC(=O)C2(C)C)c1 | – | – | –
